Results: PubChem BioAssay AID1508607 (The Scripps Research Institute Molecular Screening Center, 2020)
Among all 2,300 compounds or so, about 20 (0.9%) were called active. The sample as a whole holds a higher share of actives than the screen did. A number with no mark means an inactive call.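 How the source made its calls: active means mean percent activation across replicates above the counterscreen hit cutoff of 9.17%; inactive means the rest.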

biological target: Glucose-dependent insulinotropic receptor (Homo sapiens) (UniProt Q8TDV5); assay: off-target GPR119 activation – cell-based, PathHunter beta-arrestin, luminescence, set 2, counter-screen for GPR151 activator project, confirmation (AID 1508607); conditions: GPR119 PathHunter beta-arrestin cells, 90 min, at 11.2 µM, active compounds read high;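 further: 0% = median of sample wells and 100% = wells given EA reagent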
Sequence (Q8TDV5 whole entry, looked up): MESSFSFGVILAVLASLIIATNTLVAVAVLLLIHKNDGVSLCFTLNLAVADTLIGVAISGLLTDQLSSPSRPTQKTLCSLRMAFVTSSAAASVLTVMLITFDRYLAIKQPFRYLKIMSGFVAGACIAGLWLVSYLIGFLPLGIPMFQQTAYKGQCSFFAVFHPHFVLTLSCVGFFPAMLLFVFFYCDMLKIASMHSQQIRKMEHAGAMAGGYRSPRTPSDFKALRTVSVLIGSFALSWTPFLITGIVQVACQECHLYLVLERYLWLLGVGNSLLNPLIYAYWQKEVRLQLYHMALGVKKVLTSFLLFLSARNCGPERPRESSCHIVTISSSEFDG

Compound | activation
CC[n+]1c(/C=C/C=C2\N(C)c3ccccc3C2(C)C)n(-c2ccccc2)c2cc(Cl)ccc21 | 4.85%
C[C@H]1CC[C@@H]2[C@@H](C)[C@H]3[C@H](CC4[C@@H]5CC=C6CC(O[C@@H]7O[C@H](CO)C(O[C@@H]8O[C@@H](C)[C@H](O)[C@@H](O)[C@H]8O)[C@H](O)[C@H]7O[C@@H]7O[C@@H](C)[C@H](O)[C@@H](O)[C@H]7O)CC[C@]6(C)[C@H]5CC[C@@]43C)N2C1 (stereo not given in full) | 28.4% (active)
COc1cccc(C2N(c3ccccn3)C(=O)C3CCCN32)c1 (stereo not given) | -1.97%
COCCN1C(=S)NC2c3cccc(OC)c3OC1(C)C2C(=O)OC (stereo not given) | -2.57%
C[C@@H]1O[C@@H](O[C@H]2C[C@@H](O)[C@]3(CO)[C@H]4[C@H](O)C[C@]5(C)[C@@H](C6=CC(=O)OC6)CC[C@]5(O)[C@@H]4CC[C@]3(O)C2)[C@H](O)[C@H](O)[C@H]1O | 18.4% (active)
CCn1c(/C=C/C=C2\N(C)c3ccccc3C2(C)C)[n+](Cc2ccccc2)c2ccccc21 | 15.3% (active)
CCN1C(=O)c2ccccc2Sc2ccc(C(=O)N3CCC4(CC3)OCCO4)cc21 | 0.67%
CC[n+]1c(/C=C/C=C2\N(C)c3ccccc3C2(C)C)n(-c2ccccc2)c2ccc(C)cc21 | 2.58%
COc1ccc2[nH]c(C)c(CCNCc3ccc(OC(F)(F)F)cc3)c2c1 | 0.78%
O=c1c2ccccc2nc(/C=C/c2ccccc2)n1-c1cccc(C(F)(F)F)c1 | 1.19%
Cc1cccc(C)c1-n1nnnc1C1(NCCc2c(C)[nH]c3ccccc23)CCCCC1 | -3.88%
O=C(NC(O)C(Cl)(Cl)Cl)c1ccccc1 (stereo not given) | -0.61%
O=C(NCc1ccc(Cl)cc1)C(Cl)(Cl)Cl | 1.33%
COc1ccc(CN2CCNCC2CCO)c(C)c1C (stereo not given) | 0.92%
CCc1ccc(NC(=O)CN2CC(c3ccccc3)CC2=O)cc1 (stereo not given) | 2.2%
